Drawing on PubChem BioAssay AID434970 (Sanford-Burnham Center for Chemical Genomics, 2010), this text covers activation factor and activity change, negative = activation for 38 compounds.

Structures are written as SMILES. About 310 (2.8%) of roughly 11,000 compounds were called active. No stated cut-off is given here; in the data, active means activity change below about -85%; inactive means the rest. The sample as a whole holds a higher share of actives than the screen did.

This test concerns intestinal alkaline phosphatase [Mus musculus]. Description: activators of mouse IAP, confirmation, biochemical, luminescence, single concentration (AID 434970). To be noted: purified mouse IAP, CDP-Star luminescence, 30 min, at 10 µM; activation factor: measured here: IAP activation factor, stronger effect = higher value; activity change, negative = activation: stronger effect = lower value.
Consider `C=CCNC(=O)/C(=C/c1ccco1)NC(=O)c1ccc(Br)o1`, for which the activation factor worked out at 0.906 and the activity change, negative = activation is 9.4% (inactive).

For `COc1ccc(Cl)cc1N1C(=O)[C@@H]2C(c3cccc(OC)c3OC)=NO[C@@H]2C1=O`, the activation factor was 1 and the activity change, negative = activation is 0.05% (inactive).

Turning to `O=C(Nc1cccnc1)Nc1cc(Cl)cc(Cl)c1`, the activation factor stood at 1.69 and the activity change, negative = activation was -68.7% (inactive).

Take `Cc1cc(NC(=O)Nc2cc(C)nn2-c2ccccc2)n(-c2ccccc2)n1`: the activation factor is 0.992 and the activity change, negative = activation is 0.75% (inactive).

`Cc1cc(C)cc(NC(=O)Nc2ccc3c(c2)N(C)C(=O)CS3)c1`: the activation factor came out at 2.54 and the activity change, negative = activation is -154% (active).

In the case of `Cc1onc(-c2ccccc2)c1NC(=O)Nc1ccc(OC(F)F)cc1`, the activation factor was found to be 1.48 and the activity change, negative = activation is -47.9% (inactive).

As to `O=C(C1CCCN1C(=O)c1cccs1)N1CCN(Cc2ccc3c(c2)OCO3)CC1` (stereo unspecified), the activation factor was determined as 0.924 and the activity change, negative = activation was 7.55% (inactive).

As to `CCc1ccc(NC(=O)NCC2CCN(Cc3cccc(Cl)c3)CC2)cc1`, the activation factor is 2.2 and the activity change, negative = activation was -120% (active).

As to `CCOc1ccc(-n2cc(C(=O)Nc3ccc(Cl)cn3)c3cc(OC)c(OC)cc3c2=O)cc1`, the activation factor turned out to be 0.946 and the activity change, negative = activation was 5.4% (inactive).

In the case of `COc1cc(OC)c2c(-c3ccccc3)cc(=O)oc2c1C(CCN1CCOCC1)c1ccc2c(c1)OCO2` (stereo unspecified), the activation factor came out at 0.932 and the activity change, negative = activation is 6.8% (inactive).

In the case of `NS(=O)(=O)c1ccc(N2N=C(c3ccccc3)CC2c2ccccc2)cc1` (stereo unspecified), the activation factor came to 1.6 and the activity change, negative = activation is -59.6% (inactive).

As for `COc1ccc(NC(=O)Nc2ccc3c(c2)C(=O)N([C@H](C)CO)C[C@H](C)[C@@H](CN(C)S(=O)(=O)c2ccc(OC)cc2)O3)cc1`, the activation factor worked out at 1.77 and the activity change, negative = activation is -77.3% (inactive).

For the compound `COc1ccc(CC(=O)N[C@@H]2c3ccccc3CC[C@@H]2OCc2ccccc2)cc1`, the activation factor was found to be 1.19 and the activity change, negative = activation was -18.9% (inactive).

In the case of `C#CCOCCOCCOCCNc1nc(N2CCN(C(=O)CCCCCCCCCCNC(=O)[C@H](CCCCN)n3cc(CCO)nn3)CC2)nc(N2CCN(C(=O)CCCCCCCCCCNC(=O)[C@H](CCCN=C(N)N)n3cc(C[C@@H](C)CC)nn3)CC2)n1`, the activation factor came to 3.04 and the activity change, negative = activation was -204% (active).

As to `CCOC(=O)c1ccc(NC(=O)NC2CCN(CC(=O)NCc3ccc4c(c3)OCO4)CC2)cc1`, the activation factor came to 1.61 and the activity change, negative = activation is -60.6% (inactive).

Consider `O=C(Nc1ccc(Br)cc1)Nc1ccccc1F`, for which the activation factor is 1.81 and the activity change, negative = activation is -81.1% (inactive).

Take `CS(=O)(=O)Nc1ccccc1C(=O)c1ccccc1`: the activation factor came out at 1.04 and the activity change, negative = activation is -3.7% (inactive).

Take `CC1=C(C(N)=O)C(c2cccnc2)n2nc(-c3cccc(Cl)c3)nc2N1` (stereo unspecified): the activation factor was determined as 0.96 and the activity change, negative = activation is 4% (inactive).

For the compound `C#CCOCCOCCOCCNc1nc(N2CCN(C(=O)[C@H](Cc3cc4ccccc4[nH]3)n3cc([C@@H](N)C(C)CC)nn3)CC2)nc(N2CCN(C(=O)[C@H](Cc3cc4ccccc4[nH]3)n3cc([C@@H](N)Cc4ccc(O)cc4)nn3)CC2)n1` (stereo partly specified), the activation factor stood at 1.43 and the activity change, negative = activation was -42.8% (inactive).

Consider `CCn1c(CC(=O)Nc2ccc(C)cc2)nnc1SCC(=O)NCc1ccccc1`, for which the activation factor came to 1 and the activity change, negative = activation was -0.4% (inactive).

On to `Cc1cc(N2CCN(C)CC2)nc2ccc(NC(=O)c3ccc4c(c3)OCO4)cc12`, for which the activation factor was found to be 1.03 and the activity change, negative = activation is -2.9% (inactive).

Turning to `COc1cc(NC(=S)NCCC(c2ccccc2)c2ccccc2)cc(OC)c1`, the activation factor was 3.28 and the activity change, negative = activation is -228% (active).

For the compound `CC(C)c1ccc(NC(=O)C2CC(=O)Nc3nc4ccccc4n32)cc1` (stereo unspecified), the activation factor stood at 2.38 and the activity change, negative = activation was -138% (active).

On to `O=C1C[C@@H]2CCN3C(=O)CCC[C@@H]([C@H]23)[C@@H]1Cc1ccccc1`, for which the activation factor came out at 0.964 and the activity change, negative = activation was 3.55% (inactive).

Regarding `Fc1ccc(OCc2nn3cnnc3s2)cc1`, the activation factor turned out to be 0.923 and the activity change, negative = activation is 7.75% (inactive).

For the compound `Cc1cccc(OCCCSc2nc3ccccc3[nH]2)c1`, the activation factor stood at 1.13 and the activity change, negative = activation was -12.6% (inactive).

Take `FC(F)Oc1ccc(NC(=S)NC2CCCCCCC2)cc1`: the activation factor was found to be 1.38 and the activity change, negative = activation is -38% (inactive).

For `COC(=O)c1ccccc1NC(=O)CN(CCc1ccccc1)S(C)(=O)=O`, the activation factor amounted to 1.04 and the activity change, negative = activation is -3.75% (inactive).

Turning to `CCN(CC)CCNC(=O)Cn1nc(-c2ccccc2)c2ccccc2c1=O`, the activation factor was 0.954 and the activity change, negative = activation was 4.6% (inactive).

In the case of `O=C(Nc1ccc(F)cc1)Nc1ccccc1N1CCCCC1`, the activation factor was 1.58 and the activity change, negative = activation is -57.8% (inactive).

Consider `CC(C)OC(=O)NCCOC(=O)Nc1cccc(Cl)c1`, for which the activation factor turned out to be 2.12 and the activity change, negative = activation is -112% (active).

For `O=C(NCCN1CCN(Cc2ccccc2)CC1)Nc1cc(Cl)cc(Cl)c1`, the activation factor was 1.43 and the activity change, negative = activation is -42.5% (inactive).

For the compound `Cn1cc(CN2CCC(C(=O)Nc3cccc(-c4cccc(F)c4)c3)CC2)cn1`, the activation factor is 2.29 and the activity change, negative = activation was -129% (active).

`COc1ccc(NC(=O)Nc2ccccc2)cc1S(=O)(=O)N1CCCCC1`: the activation factor turned out to be 2.87 and the activity change, negative = activation was -187% (active).

Turning to `O=C(Nc1ccc(S(=O)(=O)N2CCCCCC2)cc1)C1CCCO1` (stereo unspecified), the activation factor came out at 0.946 and the activity change, negative = activation is 5.4% (inactive).

In the case of `Cc1ccc(C)c(CN2CCC(CNC(=O)Nc3ccc(Br)cc3F)CC2)c1`, the activation factor came to 1.55 and the activity change, negative = activation was -54.9% (inactive).

Regarding `CC[C@@H]1C(c2cccc(C)c2)=NN(c2ccccc2)[C@H]1C(=O)N1CCOC1=O`, the activation factor was determined as 1.14 and the activity change, negative = activation was -14.2% (inactive).

Consider `Cc1onc(-c2ccccc2)c1C(=O)NCc1cccs1`, for which the activation factor was determined as 1.01 and the activity change, negative = activation was -0.85% (inactive).
